In PubChem BioAssay (NCI):
This is part of a sample that, as a whole, favours compounds with a hit. Of some 79,000 tested, about 15% had one in any assay. Activity calls are given as the source filed them. Cut-off read from the data, not from the text of the source: active = growth inhibition above about 70%; inactive = the rest.

Key:
[1] = NCI Yeast Anticancer Drug Screen. Data for the rad52 strain (AID 147);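 note: 0% = growth of vehicle-treated control cultures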; conditions: S. cerevisiae rad52 mutant growth inhibition, active compounds read high
In short: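 The repair-mutant yeast strain was incubated with compounds, then growth was read and inhibition derived relative to vehicle.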

[2] = NCI Yeast Anticancer Drug Screen. Data for the wt1 strain (AID 149);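 note: 0% = growth of vehicle-treated wt1 cultures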; conditions: S. cerevisiae wt1 strain (SPY 50644) growth inhibition, active compounds read high
In short: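 Using yeast strain wt1, compound-induced growth inhibition was determined against vehicle-treated cultures.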

[3] = NCI Yeast Anticancer Drug Screen. Data for the rad50EPP+ strain (AID 151);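 note: 0% = growth of vehicle-treated control cultures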; conditions: S. cerevisiae rad50 mutant strain, active compounds read high
In short: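 Vehicle-normalised growth inhibition; rad50EPP+ yeast strain, altered in DNA damage repair, compound-treated.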

[4] = NCI Yeast Anticancer Drug Screen. Data for the rad50 strain (AID 155);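 note: 0% = growth of vehicle-only cultures of the same strain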; conditions: S. cerevisiae rad50 strain growth inhibition, active compounds read high
In short: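 Relative growth inhibition (compound vs vehicle) was measured in yeast with a defined repair-gene alteration.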

[5] = NCI Yeast Anticancer Drug Screen. Data for the mec2-1 strain (AID 157); conditions: S. cerevisiae mec2-1 strain, active compounds read high
In short: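 Mutant yeast (mec2-1) grown with compound; growth inhibition relative to vehicle control reported.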

[6] = NCI Yeast Anticancer Drug Screen. Data for the sgs1 mgt1 strain (AID 161);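 note: 0% = growth of cultures given vehicle only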; conditions: S. cerevisiae sgs1 mgt1 strain, active compounds read high
In short: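 Compounds are added to genetically altered yeast, and growth is compared with cultures given vehicle alone to give percent inhibition.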

[7] = NCI Yeast Anticancer Drug Screen. Data for the CLN2oe strain (AID 163);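 note: 0% = growth of vehicle-only control cultures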; conditions: S. cerevisiae CLN2oe strain, active compounds read high
In short: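 Compounds are applied to yeast harbouring a defined cell-cycle control change; reduced growth compared with vehicle-treated controls gives the value.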

[8] = NCI Yeast Anticancer Drug Screen. Data for the cln2 rad14 strain (AID 165);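 note: 0% = growth equal to vehicle treated cultures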; conditions: S. cerevisiae cln2 rad14 strain, active compounds read high
In short: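 Readout is yeast growth inhibition versus vehicle-treated controls, using a strain with cln2 and rad14 alterations exposed to compound.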

[9] = NCI Yeast Anticancer Drug Screen. Data for the bub3 strain (AID 167); conditions: S. cerevisiae bub3 mutant strain, active compounds read high
In short: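 Screening used yeast with an engineered genetic alteration affecting cell cycle control. Compound-exposed cultures were compared with vehicle cultures, and reduced growth was taken as inhibition.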

[10] = NCI Yeast Anticancer Drug Screen. Data for the wt2 strain (AID 169);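 note: 0% = growth of vehicle-treated yeast cultures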; conditions: S. cerevisiae wt2 strain growth inhibition, active compounds read high
In short: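 Against vehicle-treated controls, the growth of yeast exposed to each compound was compared, and the inhibition was recorded.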

[11] = NCI Yeast Anticancer Drug Screen. Data for the sgs1 strain (AID 173);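 note: 0% = growth of vehicle-only control cultures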; conditions: S. cerevisiae sgs1 mutant, active compounds read high
In short: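 Each compound was added to cultures of the altered yeast strain. Growth was recorded, and inhibition was derived by comparison with vehicle controls.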

[12] = NCI Yeast Anticancer Drug Screen. Data for the mlh1 rad18 strain (AID 175); conditions: S. cerevisiae mlh1 rad18 strain growth inhibition, active compounds read high
In short: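 Genetically defined yeast (DNA repair-deficient) exposed to compounds; growth inhibition determined relative to vehicle.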

[13] = NCI Yeast Anticancer Drug Screen. Data for the rad18 strain (AID 177); conditions: S. cerevisiae rad18 mutant growth inhibition, active compounds read high
In short: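 Vehicle-treated cultures served as the baseline for scoring compound-induced growth inhibition in DNA-repair-mutant yeast.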

[14] = NCI Yeast Anticancer Drug Screen. Data for the mgt1 strain (AID 153); conditions: S. cerevisiae mgt1 mutant growth inhibition, active compounds read high
In short: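 Vehicle-normalized growth inhibition is determined in mgt1 yeast, a strain selected for a defined alteration in DNA repair or cell cycle control.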

[15] = at 5.0 µM (retest, dose inferred, filed as 0.5)
[16] = at 50.0 µM (retest, dose inferred, filed as 5.0)

Measured: growth inhibition

CCCCCNC(=O)c1c(O)[nH]c(=S)[nH]c1=O
active: [1]; at 33.0 µM 89% | [1]; at 100.0 µM 94% | [2]; at 100.0 µM 88% | [3]; at 100.0 µM 78% | [4]; at 33.0 µM 95% | [4]; [16] 93% | [4]; at 50.0 µM 88.1% | [4]; at 100.0 µM 96% | [5]; at 33.0 µM 87% | [5]; [16] 92% | [5]; at 50.0 µM 87.7% | [5]; at 100.0 µM 92% | [6]; [16] 87% | [6]; at 50.0 µM 92.2% | [7]; at 100.0 µM 83% | [9]; at 33.0 µM 87% | [9]; [16] 94% | [9]; at 50.0 µM 88.6% | [9]; at 100.0 µM 93% | [10]; at 33.0 µM 91% | [10]; at 100.0 µM 94% | [11]; at 11.0 µM 79% | [11]; at 33.0 µM 94% | [11]; at 100.0 µM 96% | [12]; at 50.0 µM 90.1% | [13]; at 33.0 µM 86% | [13]; at 100.0 µM 94%
inactive: [1]; at 1.2 µM -6% | [1]; at 3.7 µM -15% | [1]; at 11.0 µM 23% | [2]; at 1.2 µM -3% | [2]; at 3.7 µM 9% | [2]; at 11.0 µM 15% | [2]; at 33.0 µM 68% | [3]; at 1.2 µM -25% | [3]; at 3.7 µM -23% | [3]; at 11.0 µM -16% | [3]; at 33.0 µM 30% | [4]; at 1.2 µM 5% | [4]; at 3.7 µM 14% | [4]; [15] 61% | [4]; at 11.0 µM 64% | [5]; at 1.2 µM -14% | [5]; at 3.7 µM -5% | [5]; [15] 8% | [5]; at 11.0 µM 25% | [6]; [15] 26% | [7]; at 1.2 µM 4% | [7]; at 3.7 µM -7% | [7]; at 11.0 µM 2% | [7]; at 33.0 µM 53% | [8]; [15] 6% | [8]; [16] 60% | [8]; at 50.0 µM 61.3% | [9]; at 1.2 µM -17% | [9]; at 3.7 µM -1% | [9]; [15] 65% | [9]; at 11.0 µM 65% | [10]; at 1.2 µM -32% | [10]; at 3.7 µM -1% | [10]; at 11.0 µM 56% | [11]; at 1.2 µM -10% | [11]; at 3.7 µM 0% | [12]; [15] 42% | [12]; [16] 47% | [13]; at 1.2 µM -12% | [13]; at 3.7 µM 2% | [13]; at 11.0 µM 45%

Oc1cccnc1[Se]
active: [1]; at 33.0 µM 99% | [1]; at 100.0 µM 99% | [2]; at 100.0 µM 99% | [3]; at 33.0 µM 74% | [3]; at 100.0 µM 96% | [14]; at 100.0 µM 99% | [5]; at 50.0 µM 97.5% | [5]; at 100.0 µM 98% | [6]; at 50.0 µM 95.3% | [8]; at 50.0 µM 99% | [9]; at 50.0 µM 99.2% | [10]; at 33.0 µM 97% | [10]; at 100.0 µM 99% | [11]; at 33.0 µM 98% | [11]; at 100.0 µM 99% | [12]; at 50.0 µM 98% | [13]; at 33.0 µM 94% | [13]; at 100.0 µM 99%
inactive: [1]; at 1.2 µM 4% | [1]; at 3.7 µM 7% | [1]; at 11.0 µM 55% | [2]; at 1.2 µM -2% | [2]; at 3.7 µM -3% | [2]; at 11.0 µM -4% | [2]; at 33.0 µM 46% | [3]; at 1.2 µM 1% | [3]; at 3.7 µM 9% | [3]; at 11.0 µM 33% | [14]; at 1.2 µM -4% | [14]; at 3.7 µM -3% | [14]; at 11.0 µM -2% | [14]; at 33.0 µM 68% | [5]; at 1.2 µM -3% | [5]; at 3.7 µM -5% | [5]; [15] -2% | [5]; at 11.0 µM -3% | [5]; at 33.0 µM 38% | [5]; [16] -10% | [6]; [15] -10% | [6]; [16] 4% | [7]; at 1.2 µM -3% | [7]; at 3.7 µM 3% | [7]; at 11.0 µM -8% | [7]; at 33.0 µM 2% | [7]; at 100.0 µM 37% | [8]; [15] 7% | [8]; [16] 6% | [9]; at 1.2 µM -6% | [9]; at 3.7 µM -7% | [9]; [15] -21% | [9]; at 11.0 µM -13% | [9]; at 33.0 µM -5% | [9]; [16] -18% | [9]; at 100.0 µM 63% | [10]; at 1.2 µM -5% | [10]; at 3.7 µM -9% | [10]; at 11.0 µM -15% | [11]; at 1.2 µM -1% | [11]; at 3.7 µM 21% | [11]; at 11.0 µM 11% | [12]; [15] 7% | [12]; [16] 59% | [13]; at 1.2 µM -2% | [13]; at 3.7 µM 3% | [13]; at 11.0 µM 20%
